From PubChem BioAssay (NCI)
Compounds without any hit were thinned out: in the full panel of roughly 83,000, 20% have a hit.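 Compound tested at a single concentration for 48 hours in 96-well plates; a percent growth value below 10 was scored as active.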 Activity calls are given as the source filed them.

system: 786-0 renal; experiment: NCI-60 one-dose screen, 48 h (100 = growth as untreated, 0 = no growth, -100 = all killed); details: 10 µM unless noted

SMILES	growth
Nc1c(C(=O)Nc2c(Cl)cccc2Cl)sc2nc3c(cc12)CCCC3	103% (inactive)
COc1cc2ncnc(Nc3ccc(OCc4cccc(F)c4)c(Cl)c3)c2cc1NC(=O)C1CCCC1	78.3% (inactive)
O=C(N/N=C/c1ccccc1SSc1ccccc1/C=N/NC(=O)c1ccccc1)c1ccccc1	23.6% (inactive)
C[C@@H]1CCCCCCCCC[C@H](O)C(=O)C[C@@H](SC[C@@H](O)C(=O)O)C(=O)O1	85.7% (inactive)
C=C(C)[C@@H]1CC[C@]2(C)[C@H](CC=C3[C@@H]4CC(C)(C)CC[C@]4(C(=O)OC)CC[C@]32C)[C@@]1(C)CC/C(N)=N/O	66.6% (inactive)
C=C(C)[C@@H]1CC[C@]2(C)[C@H](CC=C3[C@@H]4CC(C)(C)CC[C@]4(C=O)CC[C@]32C)[C@@]1(C)CCCN	90.4% (inactive)
Cc1ccc(/C=C(\C#N)c2cc3ccccc3n2C)cc1	49.9% (inactive)
N=C(N)c1ccc(S(N)(=O)=O)cc1	90.8% (inactive)
COc1ccc(-c2cc(=O)oc3ccc(Cl)cc23)cc1F	25% (inactive)
CCSc1sc(-c2ccc(C)cc2)nc1[P+](c1ccccc1)(c1ccccc1)c1ccccc1	5.86% (active)
COC(=O)[C@]12CC[C@@H](C)[C@H](C)[C@@H]1C1=CC(=O)[C@@H]3[C@@]4(C)C[C@@H](O)[C@H](O)[C@@]5(C)COC(=C45)C[C@@]3(C)[C@]1(C)CC2	78.5% (inactive)
O=S(=O)(NCCNc1cc(-c2cn(-c3ccccc3)nc2-c2cccc(O)c2)ccn1)c1ccc(Br)cc1	2.12% (active)
Brc1ccc2[nH]cc(-c3nc(-c4c[nH]c5ncccc45)cs3)c2c1	10.4% (inactive)
Cc1ccc(-c2ccc(Nc3ccccc3)nn2)cc1S(N)(=O)=O	103% (inactive)
Cn1c2c(Cl)c(Cl)ccc2c2c(C#N)c[nH]c(=O)c21	97.4% (inactive)
C/C(=N/NC(N)=S)C(=O)O	102% (inactive)
CCCCC[C@H]1C/C=C2/C(=O)C=C[C@@H]2C/C=C\CCCC(=O)O[C@@H](CCCCC)C/C=C2/C(=O)C=C[C@@H]2C/C=C\CCCC(=O)O1	-86.8% (active)
C#CCn1c(C)cc(C)c(C#N)c1=O	99.9% (inactive)
N#CC1C(=N)Cc2ccccc2-c2ccccc21 (stereo not drawn)	65.6% (inactive)

SMILES	growth
Cc1cc(N2CCCCC2)nc(N(CCNc2ccnc3cc(Cl)ccc23)Cc2ccco2)n1	23.4% (inactive)
C[C@@H](C(=O)O)c1ccc2c3cc(Cl)ccc3n(Cc3cc(=O)oc4ccc(Cl)cc34)c2c1	95.9% (inactive)
C=C1C(=O)O[C@H]2[C@H]1CC/C(COC(=O)NCc1cc3ccccc3[nH]1)=C\CC[C@@]1(C)O[C@@H]21	-84.5% (active)
CCOC(=O)N1CCN(CCCCOc2ccc(C(C)(C)CC)cc2)CC1	99.7% (inactive)
OCC(CO)(CCl)CCl	100% (inactive)
COc1ccc(-c2cc(/C=C/C(=O)c3ccc(N)cc3)[nH]n2)cc1	17.8% (inactive)
CC(C)(C)c1nc(-c2ccc(O)c(O)c2)cs1	77.5% (inactive)
Brc1ccc(Cn2nnnc2-c2ccn(-c3ccccc3)n2)cc1	82.8% (inactive)
COC(=O)C(Cc1ccccc1)n1cc(COc2nc(Cl)nc(Nc3ccc(Cl)cc3)n2)nn1 (stereo not drawn)	98.9% (inactive)
COc1cccc(-c2nn(-c3ccccc3)cc2-c2ccnc(NCCNS(=O)(=O)c3ccccc3)c2)c1	42.7% (inactive)
Nc1c(C(=O)Nc2cccc3ccccc23)sc2nc3c(cc12)CCCC3	34.7% (inactive)
Cn1cc(-c2csc(-c3cn(CCN)c4ccc(F)cc34)n2)c2cccnc21	79.4% (inactive)
COc1ccc(NC(=S)N/N=C/c2ccccc2SSCCC(=O)OC[C@H]2O[C@H](O)[C@H](O)[C@@H](O)[C@@H]2O)cc1	89.7% (inactive)
c1ccc(-c2nc(Nc3ccc(-c4nc5ccccc5[nH]4)cc3)nc(N3CCOCC3)n2)cc1	-88.9% (active)
COc1cnc2c(c1)C(=O)c1c-2n(CCCNC2=NCCS2)c(=O)c2cc([N+](=O)[O-])ccc12	-93% (active)
OCCNc1nc(Nc2ccc(Cl)c(Cl)c2)nc2ccccc12	62% (inactive)
Oc1ccc(CCC2CCCC(CCc3ccc(OCCF)cc3)N2)cc1 (stereo not drawn)	95.9% (inactive)
Cc1ccsc1-c1ccc2c(c1)COC2(CCCN(C)C)c1ccc(F)cc1 (stereo not drawn)	63.8% (inactive)
COc1ccc(NC(=O)c2ccoc2COc2ccccc2)cc1	96.9% (inactive)
